# Measured values: PubChem BioAssay (Tox21)
# Results filed as inconclusive are left out. Entries that show only a call come without a potency. A number with no mark means an inactive call. Activity calls are given as the source filed them. Unless noted, calls come from the whole dose curve.
# Experiments:
# [1] = qHTS assay to identify small molecule antagonists of the vitamin D receptor (VDR) signaling pathway - cell viability counter screen (AID 743225; active = well fitted curve in the direction sought with a large enough effect in the repeat runs; an effect the other way counts as inactive or inconclusive; note: nearly all actives have a fitted effect of over 50% in size)
# Summary of the method: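 HEK293T VDR-bla; cpd + 1a,25-(OH)2D3 3 nM final, 16 h 37C/5% CO2; B/G FRET substrate 2 h RT; then CellTiter-Glo 30 min RT, luminescence.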
# [2] = qHTS assay to identify small molecule agonists of the NFkB signaling pathway (AID 1159509; active = well fitted curve in the direction sought with a large enough effect in the signal ratio in the repeat runs, not every such curve was filed as active; the % refers to the signal ratio; note: series mostly up to about 61 µM)
# Summary of the method: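 Beta-lactamase reporter assay run in quantitative high-throughput format on an NF-kB-responsive ME-180 line, with 5 hr compound treatment and a FRET-based blue/green fluorescence readout.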
# [3] = qHTS assay to identify small molecule agonists of the NFkB signaling pathway - cell viability counter screen (AID 1159515); note: series mostly up to about 61 µM; nearly all actives have a fitted effect of over 55% in size
# Summary of the method: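 Cells are seeded (2,000 NFkB-bla ME-180 per well), rested overnight, and dosed with DMSO-dissolved compounds for 5 hr at 37 C. Viability is then read by CellTiter-Glo luminescence after 30 min at room temperature.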
# [4] = qHTS assay to identify small molecule agonists of the endoplasmic reticulum stress response signaling pathway (AID 1159516; active = well fitted activation curve with a large enough effect in the signal ratio in the repeat runs, not every such curve was filed as active; the % refers to the signal ratio)
# Summary of the method: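 Cells are seeded at 1,500 per well and incubated overnight. Compounds in DMSO are added for 5 hr at 37 C, then beta-lactamase FRET substrate for 2 hr at room temperature, and fluorescence at 460 and 530 nm is measured.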
# [5] = qHTS assay to identify small molecule agonists of the endoplasmic reticulum stress response signaling pathway - cell viability counter screen (AID 1159517);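 note: HeLa cells carrying an ER stress response element beta-lactamase reporter; series mostly up to about 61 µM; nearly all actives have a fitted effect of over 50% in size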
# Summary of the method: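 After overnight attachment, ESRE-bla HeLa cells were treated with Tox21 library compounds for 5 hr. CellTiter-Glo luminescence, read 30 min post-addition at room temperature, reported viability.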
# [6] = qHTS assay to identify small molecule agonists of the AP-1 signaling pathway - cell viability counter screen (AID 1159525); note: nearly all actives have a fitted effect of over 55% in size
# Summary of the method: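 Intracellular ATP by Cell Titer Glo luminescence (30 min, RT) in the same ME-180 AP-1-bla wells after the 5 h compound exposure at 37 °C. Normalised to tetra n-octyl ammonium bromide and DMSO controls.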
# [7] = qHTS assay to identify small molecule agonists of the AP-1 signaling pathway (AID 1159526)
# [8] = biological target: Retinoic acid receptor RXR-alpha (Homo sapiens) (UniProt P19793); assay: qHTS assay to identify small molecule agonists of the RXR signaling pathway (AID 1159527); note: nearly all actives have a fitted effect of over 35% in size
# Chain of Retinoic acid receptor RXR-alpha (Homo sapiens) (P19793 whole entry, looked up): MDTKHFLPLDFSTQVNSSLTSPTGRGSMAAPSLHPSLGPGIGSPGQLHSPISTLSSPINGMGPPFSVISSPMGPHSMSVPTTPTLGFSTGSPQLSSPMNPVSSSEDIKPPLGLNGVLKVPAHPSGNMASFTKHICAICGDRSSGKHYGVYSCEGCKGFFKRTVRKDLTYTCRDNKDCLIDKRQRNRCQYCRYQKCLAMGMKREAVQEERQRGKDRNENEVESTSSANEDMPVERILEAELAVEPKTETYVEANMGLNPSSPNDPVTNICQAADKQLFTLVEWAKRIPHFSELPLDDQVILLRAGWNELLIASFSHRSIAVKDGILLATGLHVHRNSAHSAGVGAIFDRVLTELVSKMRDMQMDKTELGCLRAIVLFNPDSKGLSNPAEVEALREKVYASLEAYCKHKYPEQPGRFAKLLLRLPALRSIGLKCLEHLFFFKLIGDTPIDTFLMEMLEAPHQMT
# Summary of the method: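 Cells plated at 2,000/well, rested 5 hr at 37 C, pin-dosed with DMSO compound solutions, incubated 16 hr, then loaded with B/G FRET substrate for 2 hr at RT before dual-emission fluorescence reading.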
# [9] = qHTS assay to identify small molecule antagonists of the retinoid acid receptor (RAR) signaling pathway - cell viability counter screen (AID 1159551; active = well fitted curve in the direction sought with a large enough effect in the repeat runs; an effect the other way counts as inactive or inconclusive; note: nearly all actives have a fitted effect of over 35% in size; note: potency is the fitted concentration of half-maximal effect)
# Summary of the method: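 Cells (C3RL4) are plated, incubated overnight, dosed with compound in DMSO, then given retinol at 1 uM final. After 6 h at 37 C, CellTiter-Glo is added and luminescence read following 30 min at room temperature.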
# [10] = qHTS assay to identify small molecule antagonists of the retinoic acid receptor (RAR) signaling pathway (AID 1159552; active = well fitted curve in the direction sought with a large enough effect in the repeat runs; an effect the other way counts as inactive or inconclusive; note: nearly all actives have a fitted effect of over 50% in size)
# Summary of the method: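 Retinol at 1 uM final stimulated RARE-luciferase expression in C3RL4 cells exposed to test compounds for 6 hr at 37 C. Reduced luminescence, read 30 min after detection reagent, indicated pathway antagonism.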
# [11] = qHTS assay to identify small molecule agonists of the RXR signaling pathway - cell viability counter screen (AID 1159529; active = well fitted curve in the direction sought with a large enough effect in the repeat runs; an effect the other way counts as inactive or inconclusive;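 note: HEK 293T cells carrying an RXR-alpha UAS beta-lactamase reporter; series mostly up to about 77 µM; nearly all actives have a fitted effect of over 50% in size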)
# Summary of the method: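 Steps: seed RXR-alpha-UAS-bla HEK 293T cells in assay medium containing 2% charcoal-stripped FBS; incubate 5 hr; add compounds in DMSO; incubate 16 hr at 37 C; after the bla read, add CellTiter-Glo and read luminescence at 30 min.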
# [12] = qHTS assay to identify small molecule agonists of the retinoic acid receptor (RAR) signaling pathway (AID 1159553; active = well fitted curve in the direction sought with a large enough effect in the repeat runs; an effect the other way counts as inactive or inconclusive)
# Summary of the method: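 Seed C3RL4 reporter cells at 1,000 per well and incubate overnight at 37 C. Add compounds in DMSO, incubate 6 hr. Add luciferase reagent, wait 30 min at room temperature, read luminescence.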
# [13] = qHTS assay to identify small molecule antagonists of the retinoid-related orphan receptor gamma (ROR-gamma) signaling pathway - cell viability counter screen (AID 1159520; active = well fitted curve in the direction sought with a large enough effect in the repeat runs; an effect the other way counts as inactive or inconclusive; note: nearly all actives have a fitted effect of over 50% in size)
# Summary of the method: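 Cytotoxicity was read from cellular ATP (CellTiter-Glo luminescence) after 16 hr at 37 C with 1 uM doxycycline induction. The inducer was added 2 hr after compound transfer to Tet-on ROR gamma CHO cells.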
# [14] = biological target: Nuclear receptor ROR-gamma (Homo sapiens) (UniProt P51449); assay: qHTS assay to identify small molecule antagonists of the retinoid-related orphan receptor gamma (ROR-gamma) signaling pathway (AID 1159521; active = well fitted curve in the direction sought with a large enough effect in the repeat runs; an effect the other way counts as inactive or inconclusive)
# Summary of the method: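 Cells were plated, rested 4 h at 37 C, exposed to compounds for 2 h, then given 1 uM final doxycycline hyclate to induce RORγ expression. After 16 h, ONE-Glo luminescence from the ROR response element reporter was measured.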
compound,measurement,setting,value
CC(C)OCC1CO1 (configuration not stated),Potency,[1],inactive
same,outcome,[2],inactive
same,outcome,[3],inactive
same,outcome,[4],inactive
same,outcome,[5],inactive
same,outcome,[6],inactive
same,outcome,[7],inactive
same,Potency,[8],inactive
same,Potency,[9],inactive
same,Potency,[10],inactive
N#C/C(=C1\SCC(c2ccccc2Cl)S1)n1ccnc1 (configuration not stated),Potency,[1],inactive
same,outcome,[2],inactive
same,outcome,[3],inactive
same,outcome,[4],inactive
same,outcome,[5],inactive
same,outcome,[6],inactive
same,outcome,[7],inactive
same,Potency,[11],inactive
same,Potency,[9],inactive
same,Potency,[10],inactive
same,Potency,[12],inactive
Nc1nccs1,Potency,[1],inactive
same,outcome,[2],inactive
same,outcome,[3],inactive
same,outcome,[4],inactive
same,outcome,[5],inactive
same,outcome,[6],inactive
same,outcome,[7],inactive
same,Potency,[8],inactive
same,Potency,[11],inactive
same,Potency,[9],inactive
COc1ccccc1N=Nc1c(S(=O)(=O)O)cc2cc(S(=O)(=O)O)cc(NC(C)=O)c2c1O,Potency,[1],inactive
same,outcome,[2],inactive
same,outcome,[3],inactive
same,outcome,[4],inactive
same,outcome,[5],inactive
same,outcome,[6],inactive
same,outcome,[7],inactive
same,Potency,[8],inactive
same,Potency,[9],22.9 µM (active)
same,Potency,[12],inactive
CO/N=C1\CN(c2nc3c(cc2F)c(=O)c(C(=O)O)cn3C2CC2)CC1CN (configuration not stated),Potency,[1],inactive
same,outcome,[2],inactive
same,outcome,[3],inactive
same,outcome,[4],inactive
same,outcome,[5],inactive
same,outcome,[6],inactive
same,Potency,[11],inactive
same,Potency,[9],inactive
OC/C(Br)=C(\Br)CO,Potency,[1],inactive
same,outcome,[2],inactive
same,outcome,[3],inactive
same,outcome,[4],inactive
same,Potency,[13],inactive
same,Potency,[14],inactive
same,outcome,[6],inactive
same,outcome,[7],inactive
same,Potency,[8],inactive
same,Potency,[11],inactive
same,Potency,[9],inactive
same,Potency,[10],inactive
same,Potency,[12],inactive
CCCCCCCC/C=C\CCCCCCCC(=O)OC,Potency,[1],inactive
same,outcome,[2],inactive
same,outcome,[3],inactive
same,outcome,[4],inactive
same,outcome,[5],inactive
same,outcome,[6],inactive
same,outcome,[7],inactive
same,Potency,[11],inactive
same,Potency,[9],inactive
NC(=O)Nc1ccc(Cl)c(Cl)c1,outcome,[2],inactive
same,outcome,[3],inactive
same,outcome,[4],inactive
same,outcome,[5],inactive
same,outcome,[7],inactive
same,Potency,[9],inactive
same,Potency,[10],inactive
same,Potency,[12],inactive
CCC(C)(C)C1CCC(O)CC1 (configuration not stated),outcome,[2],inactive
same,outcome,[3],inactive
same,outcome,[4],inactive
same,outcome,[5],inactive
same,outcome,[6],inactive
same,outcome,[7],inactive
same,Potency,[11],inactive
same,Potency,[9],inactive
same,Potency,[10],inactive
same,Potency,[12],inactive
CCCCCCCCCCCCCCCCBr,Potency,[1],inactive
same,outcome,[2],inactive
same,outcome,[3],inactive
same,outcome,[4],inactive
same,"activity, negative = cytotoxicity",[13],1.45% [at 19 µM]
same,"activity change, negative = inhibition",[14],15.4% [at 19 µM]
same,"viability change, negative = cytotoxic",[6],3.43% [at 15.8 µM]
same,activation,[7],-6.6% [at 15.8 µM]
same,activation,[8],0.932% [at 15.8 µM]
same,"activity change, negative = cytotoxicity",[11],2.29% [at 15.8 µM]
same,"activity change, negative = cytotoxicity",[9],5.27% [at 19 µM]
same,Potency,[12],inactive
COCC(O)CO (configuration not stated),Potency,[1],inactive
same,outcome,[2],inactive
same,outcome,[3],inactive
same,outcome,[4],inactive
same,outcome,[5],inactive
same,outcome,[6],inactive
same,Potency,[8],inactive
same,Potency,[11],inactive
same,Potency,[9],inactive
same,Potency,[12],inactive
O=C1OCCN1/N=C/c1ccc([N+](=O)[O-])o1,Potency,[1],inactive
same,outcome,[2],inactive
same,outcome,[3],inactive
same,outcome,[4],inactive
same,outcome,[5],inactive
same,outcome,[6],inactive
same,outcome,[7],inactive
same,Potency,[8],inactive
same,Potency,[11],inactive
same,Potency,[9],inactive
same,Potency,[12],inactive
CC1(C)C(=O)N(Br)C(=O)N1Cl,outcome,[2],inactive
same,outcome,[3],inactive
same,outcome,[4],inactive
same,outcome,[5],inactive
same,outcome,[6],inactive
same,Potency,[9],inactive
same,Potency,[12],inactive
CCC(C)=O,Potency,[1],inactive
same,outcome,[2],inactive
same,outcome,[3],inactive
same,outcome,[4],inactive
same,outcome,[5],inactive
same,outcome,[6],inactive
same,outcome,[7],inactive
same,Potency,[11],inactive
same,Potency,[9],inactive
same,Potency,[12],inactive
Cc1c(C(=O)NN2CCCCC2)nn(-c2ccc(Cl)cc2Cl)c1-c1ccc(Cl)cc1,outcome,[2],inactive
same,outcome,[3],inactive
same,outcome,[4],inactive
same,outcome,[5],inactive
same,outcome,[6],inactive
same,outcome,[7],inactive
same,Potency,[11],inactive
same,Potency,[9],inactive
Nc1c(I)cc(I)c(C(=O)N(CCC(=O)O)c2ccccc2)c1I,Potency,[1],inactive
same,outcome,[2],inactive
same,outcome,[3],inactive
same,outcome,[4],inactive
same,outcome,[5],inactive
same,outcome,[6],inactive
same,outcome,[7],inactive
same,Potency,[11],inactive
same,Potency,[9],inactive
same,Potency,[12],inactive
CCOC(=O)/C=C/C(=O)O,outcome,[2],inactive
same,outcome,[3],inactive
same,outcome,[4],inactive
same,outcome,[5],inactive
same,outcome,[6],inactive
same,outcome,[7],inactive
same,Potency,[9],inactive
CSc1ccc(Oc2ccc(S(N)(=O)=O)cc2CN(C)C)cc1C,outcome,[2],inactive
same,outcome,[3],inactive
same,outcome,[4],inactive
same,outcome,[5],inactive
same,outcome,[6],inactive
same,outcome,[7],inactive
same,Potency,[9],inactive
CCC(Cc1ccccc1)(C(=O)c1ccc(N2CCOCC2)cc1)N(C)C (configuration not stated),outcome,[2],inactive
same,outcome,[3],inactive
same,outcome,[4],inactive
same,outcome,[5],inactive
same,outcome,[6],inactive
same,outcome,[7],inactive
same,Potency,[11],inactive
same,Potency,[9],inactive
same,Potency,[12],inactive
CCn1nc(C)c2c1C(=O)NCC(c1ccc(O)cc1)=N2,Potency,[1],inactive
same,outcome,[2],inactive
same,outcome,[3],inactive
same,outcome,[4],inactive
same,outcome,[5],inactive
same,outcome,[6],inactive
same,outcome,[7],inactive
same,Potency,[8],inactive
same,Potency,[11],inactive
same,Potency,[9],inactive
OCCSc1ccccc1,Potency,[1],inactive
same,outcome,[2],inactive
same,outcome,[3],inactive
same,outcome,[4],inactive
same,outcome,[5],inactive
same,outcome,[6],inactive
same,outcome,[7],inactive
same,Potency,[9],inactive
CN1CCCN=C1/C=C/c1cccs1,Potency,[1],inactive
same,outcome,[2],inactive
same,outcome,[3],inactive
same,outcome,[4],inactive
same,outcome,[5],inactive
same,outcome,[6],inactive
same,outcome,[7],inactive
same,Potency,[11],inactive
same,Potency,[9],inactive
same,Potency,[12],inactive
Cc1occc1C(=O)Nc1ccc(C(=O)N2CCC(F)(F)/C(=C\C(=O)N3CCC(N4CCCCC4)CC3)c3ccccc32)cc1,Potency,[1],inactive
same,outcome,[2],inactive
same,outcome,[3],inactive
same,outcome,[4],inactive
same,outcome,[5],inactive
same,outcome,[6],inactive
same,Potency,[9],inactive
same,Potency,[10],inactive
same,Potency,[12],inactive
